The AC50 is the concentration at which the activity in the assay is half-maximal.

Each structure is given as a SMILES string. Records with an inconclusive call do not appear. Calls of active or inactive are those of the source. The calls were made as follows, unless noted: active = hit-call score of the fitted dose curve at least 0.9, where 1 is the maximum; inactive = score below 0.9.

Assay [1] addresses Retinoic acid receptor RXR-alpha (Homo sapiens) (UniProt P19793). Description: ATG_RXRa_TRANS: Attagene TRANS-FACTORIAL HepG2 Assay for human Retinoid X Receptor alpha (RXRa) (AID 2283012; active = hit-call score of the fitted dose curve at least 0.9, where 1 is the maximum). Put shortly:
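HepG2 cells transiently transfected with GAL4-UAS reporter units and chimeric RXRa-Gal4 protein, treated 24 h. Reporter mRNA measured by RT-PCR, fluorescent labelling, HpaI digestion and capillary electrophoresis. Induction fitted against DMSO.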

Assay [2] addresses human Retinoid X Receptor beta (RXRb), RXRB (gene 6257) (UniProt P28702). Description: ATG_RXRb_TRANS: Attagene TRANS-FACTORIAL HepG2 Assay for human Retinoid X Receptor beta (RXRb) (AID 2283013; active = hit-call score of the fitted dose curve at least 0.9, where 1 is the maximum). Put shortly:
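HepG2 cells were transiently transfected with multiplexed GAL4-UAS reporters and a chimeric RXRb-Gal4 construct, then exposed for 24 h. Reporter mRNA was quantified by RT-PCR, FAM labeling, HpaI digestion and capillary electrophoresis; gain of signal was scored against DMSO.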

Read-out in assay [3]: E-selectin (Homo sapiens) (UniProt P16581)
Description: BSK_3C_Eselectin: BioMAP Diversity Plus: 3C Assay for Eselectin Biomarker Activity (AID 2283015). The conditions noted are these: primary human endothelial cells (HUVEC); actives raise or lower the signal. Put shortly: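 Primary human umbilical vein endothelial cells (3C system), read 24 h after compound addition; E-selectin measured by ELISA. Bidirectional curve fitting against DMSO baseline; cytotoxicity by parallel SRB total-protein staining.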

Read-out in assay [4]: Interleukin-1 alpha (IL1a), IL1A (gene 3552)
Description: BSK_BE3C_IL1a: BioMAP Diversity Plus: BE3C Assay for Interleukin-1 alpha (IL1a) Biomarker Activity (AID 2283016). The settings on record: primary human bronchial epithelial cells; actives raise or lower the signal. In a few lines: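 Human primary bronchial epithelial cells, 24 h chemical exposure; IL-1a quantified by ELISA, fitted bidirectionally against DMSO. Cytotoxicity assessed in parallel by SRB total-protein staining at the time of measurement.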

Read-out in assay [5]: Monocyte Chemoattractant Protein-1 (MCP1), CCL2 (gene 6347)
Description: BSK_3C_MCP1: BioMAP Diversity Plus: 3C Assay for Monocyte Chemoattractant Protein-1 (MCP1) Biomarker Activity (AID 2283017). The conditions noted are these: primary human endothelial cells (HUVEC); actives raise or lower the signal. Put shortly: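 Human umbilical vein endothelial cells (3C system) exposed to chemicals for 24 h; MCP-1 quantified by ELISA against the DMSO baseline with bidirectional fitting, and parallel SRB staining used to assess cytotoxicity.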

Read-out in assay [6]: Monocyte Chemoattractant Protein-1 (MCP1), CCL2 (gene 6347)
Description: BSK_4H_MCP1: BioMAP Diversity Plus: 4H Assay for Monocyte Chemoattractant Protein-1 (MCP1) Biomarker Activity (AID 2283018). The conditions noted are these: primary human endothelial cells (HUVEC); actives raise or lower the signal. In a few lines: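 Human umbilical vein endothelial cells (4H system) exposed to chemicals for 24 h in 96-well format. MCP-1 measured by ELISA; bidirectional fitting against DMSO, with SRB total-protein staining in parallel cultures for cytotoxicity.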

Read-out in assay [7]: Human Leukocyte Antigen - DR isotype (HLADR), HLA-DRA (gene 3122)
Put plainly: BSK_3C_HLADR: BioMAP Diversity Plus: 3C Assay for Human Leukocyte Antigen - DR isotype (HLADR) Biomarker Activity (AID 2283019).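 As to outcome: ELISA of cell-surface HLA-DR on HUVEC 24 h after dosing.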 The settings on record: primary human endothelial cells (HUVEC); actives raise or lower the signal. In a few lines:
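HUVEC monoculture, HLA-DR measured by ELISA 24 h after chemical dosing. Fitted bidirectionally against DMSO baseline; parallel SRB staining assessed cytotoxicity, with 3C proliferation read by SRB at 48 h.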

Read-out in assay [8]: Interleukin-8 (IL8), CXCL8 (gene 3576)
Put plainly: BSK_3C_IL8: BioMAP Diversity Plus: 3C Assay for Interleukin-8 (IL8) Biomarker Activity (AID 2283020). The settings on record: primary human endothelial cells (HUVEC); actives raise or lower the signal. In a few lines: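 Primary human umbilical vein endothelial cells were dosed for 24 h. IL-8 was quantified by ELISA and fitted bidirectionally against DMSO. Cytotoxicity was assessed in parallel cultures by SRB staining at 560 nm.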

Read-out in assay [9]: Monokine induced gamma interferon (MIG), CXCL9 (gene 4283)
Put plainly: BSK_3C_MIG: BioMAP Diversity Plus: 3C Assay for Monokine induced gamma interferon (MIG) Biomarker Activity (AID 2283021). The settings on record: primary human endothelial cells (HUVEC); actives raise or lower the signal. Put shortly:
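HUVEC primary endothelial cultures dosed with chemical; MIG quantified by ELISA at 24 h. Data fitted bidirectionally against DMSO control, with parallel SRB total-protein staining for cytotoxicity.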

Assay [10] is described as follows: BSK_3C_SRB: Viability Assessment in the BioMAP Diversity Plus: 3C Assay (AID 2283023).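 Also: fitted both ways against DMSO so a hit may be signal rise or drop.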 The conditions noted are these: primary human endothelial cells (HUVEC). Put shortly:
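Human umbilical vein endothelial cells in the 3C system, treated 24 h. Total protein measured by 0.1% sulforhodamine B staining after 10% TCA fixation, read at 560 nm; bidirectional fit versus DMSO.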

Read-out in assay [11]: Matrix Metallopeptidase 1 (MMP1), MMP1 (gene 4312)
Put plainly: BSK_BE3C_MMP1: BioMAP Diversity Plus: BE3C Assay for Matrix Metallopeptidase 1 (MMP1) Biomarker Activity (AID 2283024). The conditions noted are these: primary human bronchial epithelial cells; actives raise or lower the signal. In a few lines: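 Human primary bronchial epithelial cells (BE3C system) dosed for 24 h; MMP-1 quantified by ELISA. Bidirectional fit against DMSO; cytotoxicity tracked in parallel cultures by SRB total-protein staining.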

Assay [12] in a line: BSK_3C_Vis: BioMAP Diversity Plus: 3C Assay for Morphology Visualization (AID 2283025).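 Also: fitted both ways so gain or loss versus DMSO counts.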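 As to AC50: light microscopy image of cell morphology used as background control.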 The conditions noted are these: primary human endothelial cells (HUVEC). Put shortly:
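Human umbilical vein endothelial cell morphology was inspected by light microscopy 24 h after chemical dosing; scored bidirectionally relative to DMSO.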

Read-out in assay [13]: Pselectin, SELP (gene 6403)
Put plainly: BSK_4H_Pselectin: BioMAP Diversity Plus: 4H Assay for Pselectin Biomarker Activity (AID 2283026). The conditions noted are these: primary human endothelial cells (HUVEC); actives raise or lower the signal. In a few lines:
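Primary human umbilical vein endothelial cells were treated 24 h, and cell-surface P-selectin was then quantified by ELISA. Bidirectional fit versus DMSO; cytotoxicity checked in parallel cultures by SRB total-protein staining.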

The nature of assay [14]: BSK_4H_SRB: Viability Assessment in the BioMAP Diversity Plus: 4H Assay (AID 2283027).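 Also: cells exposed to compound for 24 h before staining.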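 As to AC50: curves fitted both ways versus DMSO so AC50 may be loss or gain.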 The settings on record: primary human endothelial cells (HUVEC). Put shortly:
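Absorbance at 560 nm of SRB-stained total protein served as the viability read-out in confluent primary human umbilical vein endothelium 24 h after chemical treatment. Curves were fitted bidirectionally against DMSO as negative control.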

Assay [15] in a line: BSK_BE3C_SRB: Viability Assessment in the BioMAP Diversity Plus: BE3C Assay (AID 2283028). The conditions noted are these: primary human bronchial epithelial cells. In a few lines:
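Human bronchial epithelial primary cells in confluent culture, 24 h after chemical dosing; total protein by 0.1% SRB staining after 10% TCA fixation, read at 560 nm. Bidirectional fitting versus DMSO baseline.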

Read-out in assay [16]: Thrombomodulin, THBD (gene 7056)
Put plainly: BSK_3C_Thrombomodulin: BioMAP Diversity Plus: 3C Assay for Thrombomodulin Biomarker Activity (AID 2283029). The settings on record: primary human endothelial cells (HUVEC); actives raise or lower the signal. Put shortly: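 Human umbilical vein endothelial cells were exposed to chemicals for 24 h; cell-surface thrombomodulin quantified by ELISA, with bidirectional fitting against DMSO baseline.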

Read-out in assay [17]: Urokinase-type plasminogen activator receptor (uPAR), PLAUR (gene 5329)
Description: BSK_4H_uPAR: BioMAP Diversity Plus: 4H Assay for Urokinase-type plasminogen activator receptor (uPAR) Biomarker Activity (AID 2283030). The settings on record: primary human endothelial cells (HUVEC); actives raise or lower the signal. In a few lines:
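Human umbilical vein endothelial cells in the 4H system, 24 h after chemical dosing. Cell-surface uPAR measured by ELISA, fitted in both directions versus DMSO; cytotoxicity checked by SRB total protein in parallel cultures.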

Assay [18] has as its target human Thyroid Receptor alpha (THRa1), THRA (gene 7067) (UniProt P10827). Description: ATG_THRa1_TRANS: Attagene TRANS-FACTORIAL HepG2 Assay for human Thyroid Receptor alpha (THRa1) (AID 2283014; active = hit-call score of the fitted dose curve at least 0.9, where 1 is the maximum). In a few lines:
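HepG2 cells transiently transfected with chimeric NR-Gal4 and GAL4-UAS reporter units, dosed 24 h. Reporter mRNA quantified by RT-PCR, fluorescent labeling, HpaI digestion and capillary electrophoresis; gain-of-signal fit versus DMSO.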

In assay [19] the target is human Vitamin D Receptor (VDR), VDR (gene 7421) (UniProt P11473). Description: ATG_VDR_TRANS: Attagene TRANS-FACTORIAL HepG2 Assay for human Vitamin D Receptor (VDR) (AID 2283022; active = hit-call score of the fitted dose curve at least 0.9, where 1 is the maximum). In a few lines:
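HepG2 cells were transiently transfected with GAL4-UAS reporter units and a chimeric VDR-Gal4 construct, then dosed for 24 hours. Reporter mRNA was quantified by RT-PCR, fluorescent labeling, HpaI digestion and capillary electrophoresis; gain of signal analysed vs DMSO.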

human Retinoid X Receptor beta (RXRb), RXRB (gene 6257), sequence (P28702 whole entry, looked up, the tested form may be a part): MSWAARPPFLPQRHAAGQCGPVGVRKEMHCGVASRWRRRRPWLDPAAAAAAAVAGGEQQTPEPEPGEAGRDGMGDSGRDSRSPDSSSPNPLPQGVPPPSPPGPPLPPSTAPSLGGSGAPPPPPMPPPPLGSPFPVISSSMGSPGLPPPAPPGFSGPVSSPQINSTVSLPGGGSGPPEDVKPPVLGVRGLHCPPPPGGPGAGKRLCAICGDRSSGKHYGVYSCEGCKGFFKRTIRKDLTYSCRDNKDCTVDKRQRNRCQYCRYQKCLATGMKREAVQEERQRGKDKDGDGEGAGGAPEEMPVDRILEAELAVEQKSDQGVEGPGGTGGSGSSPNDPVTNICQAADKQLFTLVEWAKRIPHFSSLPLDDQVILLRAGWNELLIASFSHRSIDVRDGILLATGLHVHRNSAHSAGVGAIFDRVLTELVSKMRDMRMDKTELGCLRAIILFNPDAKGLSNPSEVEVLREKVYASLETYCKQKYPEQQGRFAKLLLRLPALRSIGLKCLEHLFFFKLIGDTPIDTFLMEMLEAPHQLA
human Vitamin D Receptor (VDR), VDR (gene 7421), sequence (P11473 whole entry, looked up, the tested form may be a part): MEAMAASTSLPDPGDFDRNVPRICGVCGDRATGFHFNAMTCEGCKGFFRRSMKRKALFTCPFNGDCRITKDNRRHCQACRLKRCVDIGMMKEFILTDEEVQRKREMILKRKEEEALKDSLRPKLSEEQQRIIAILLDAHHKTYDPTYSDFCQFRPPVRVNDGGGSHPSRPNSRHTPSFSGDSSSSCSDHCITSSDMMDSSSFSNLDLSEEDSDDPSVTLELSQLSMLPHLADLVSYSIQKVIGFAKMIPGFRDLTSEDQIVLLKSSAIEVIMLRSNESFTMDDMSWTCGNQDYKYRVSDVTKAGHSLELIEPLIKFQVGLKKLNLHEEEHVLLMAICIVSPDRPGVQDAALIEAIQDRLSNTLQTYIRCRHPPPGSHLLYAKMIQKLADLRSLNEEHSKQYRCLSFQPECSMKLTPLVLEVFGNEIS
E-selectin (Homo sapiens), sequence (P16581 whole entry, looked up): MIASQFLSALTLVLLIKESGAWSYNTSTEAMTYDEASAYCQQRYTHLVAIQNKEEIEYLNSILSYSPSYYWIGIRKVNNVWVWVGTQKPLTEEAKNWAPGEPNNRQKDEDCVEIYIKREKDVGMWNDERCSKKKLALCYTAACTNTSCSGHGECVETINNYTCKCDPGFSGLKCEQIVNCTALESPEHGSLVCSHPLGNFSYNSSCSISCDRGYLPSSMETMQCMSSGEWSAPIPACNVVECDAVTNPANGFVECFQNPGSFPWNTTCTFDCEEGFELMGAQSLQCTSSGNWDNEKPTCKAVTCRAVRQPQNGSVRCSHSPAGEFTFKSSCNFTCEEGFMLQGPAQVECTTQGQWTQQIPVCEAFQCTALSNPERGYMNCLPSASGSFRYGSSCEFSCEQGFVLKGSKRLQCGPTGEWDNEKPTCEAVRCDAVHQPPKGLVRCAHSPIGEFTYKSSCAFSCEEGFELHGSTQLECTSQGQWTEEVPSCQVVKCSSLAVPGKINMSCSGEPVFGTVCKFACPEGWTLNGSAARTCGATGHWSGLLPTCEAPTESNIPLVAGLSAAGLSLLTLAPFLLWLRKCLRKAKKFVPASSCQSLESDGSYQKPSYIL
human Thyroid Receptor alpha (THRa1), THRA (gene 7067), sequence (P10827 whole entry, looked up, the tested form may be a part): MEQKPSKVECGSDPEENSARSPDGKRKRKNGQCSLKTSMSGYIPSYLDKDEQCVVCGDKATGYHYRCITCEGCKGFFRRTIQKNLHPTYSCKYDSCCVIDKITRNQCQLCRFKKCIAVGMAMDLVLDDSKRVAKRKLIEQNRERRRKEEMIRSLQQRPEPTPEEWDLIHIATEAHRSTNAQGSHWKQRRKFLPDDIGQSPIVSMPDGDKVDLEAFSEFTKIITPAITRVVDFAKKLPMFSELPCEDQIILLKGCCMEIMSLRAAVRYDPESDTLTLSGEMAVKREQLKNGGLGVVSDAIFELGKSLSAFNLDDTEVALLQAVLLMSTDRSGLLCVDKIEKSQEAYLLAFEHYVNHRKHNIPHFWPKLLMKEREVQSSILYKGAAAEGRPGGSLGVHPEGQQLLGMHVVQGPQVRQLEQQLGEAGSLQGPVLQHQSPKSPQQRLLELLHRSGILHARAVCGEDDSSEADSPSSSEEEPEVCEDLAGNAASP
Retinoic acid receptor RXR-alpha (Homo sapiens), sequence (P19793 whole entry, looked up, the tested form may be a part): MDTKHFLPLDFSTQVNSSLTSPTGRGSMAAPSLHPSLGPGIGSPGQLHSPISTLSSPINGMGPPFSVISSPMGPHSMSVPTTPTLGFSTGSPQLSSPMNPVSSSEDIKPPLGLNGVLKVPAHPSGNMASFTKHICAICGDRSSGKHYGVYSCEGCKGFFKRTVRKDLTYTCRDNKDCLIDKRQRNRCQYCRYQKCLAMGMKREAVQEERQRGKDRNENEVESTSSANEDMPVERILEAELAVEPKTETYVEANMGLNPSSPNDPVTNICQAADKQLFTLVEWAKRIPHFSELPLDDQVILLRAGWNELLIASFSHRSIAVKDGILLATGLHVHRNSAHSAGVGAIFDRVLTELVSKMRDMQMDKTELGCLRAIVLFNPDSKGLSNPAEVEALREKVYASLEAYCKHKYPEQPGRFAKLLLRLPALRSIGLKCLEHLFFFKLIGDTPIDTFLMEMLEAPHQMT

`c1ccc(-c2ccccc2)cc1`: the compound was called inactive in [1], in assay [3], in assay [4], in assay [5], in assay [6] and in [7]. Further, the result in assay [8], in [9], in assay [10], in assay [11], in [12] and in [13] was inactive. Besides, the result in assay [14], in assay [15], in assay [16] and in assay [17] was inactive. In assay [2], the concentration at half-maximal activity (AC50) was 110 µM (active).

With `ClC1=C(Cl)[C@]2(Cl)[C@@H]3[C@H]4C[C@H]([C@@H]5O[C@H]45)[C@@H]3[C@@]1(Cl)C2(Cl)Cl`, the compound was classed as inactive in assay [1], in assay [2], in assay [18], in assay [3], in [4] and in [5]. For the same compound, the outcome in assay [9], in assay [19], in assay [12], in assay [15], in assay [16] and in assay [17] was inactive. Moreover, the AC50 is 5.75 µM (active) in assay [6]; 7.35 µM (active) in assay [7]; 9.88 µM (active) in assay [10]; 7.22 µM (active) in assay [11]; 3.97 µM (active) in [14].

Turning to `Cc1ccc(O)c(C)c1`, the outcome in assay [2], in [18], in assay [3], in assay [4], in [5] and in assay [6] was inactive. Also, the result in [8], in assay [9], in [10], in assay [11], in [12] and in assay [14] was inactive. Also, the outcome in assay [15], in assay [16] and in [17] was inactive. Also, the AC50 in [7] was 7.99 µM (active).

In the case of `O=C(N[C@H]1CN2CCC1CC2)c1cc2ccoc2cn1`, the outcome in [2], in assay [3], in [4], in assay [5], in assay [6] and in [7] was inactive. The result in [8], in [9], in [19], in assay [10], in [11] and in assay [12] was inactive. Besides, the outcome in assay [13], in assay [14], in assay [16] and in assay [17] was inactive.

Turning to `CCC(C)c1cc([N+](=O)[O-])cc([N+](=O)[O-])c1O` (stereo unspecified), the compound was classed as inactive in assay [1], in [2], in assay [18], in assay [4], in assay [9] and in assay [11]. Also, the outcome in [15] and in [16] was inactive. Further, the AC50 in assay [3] was 8.02 µM (active); in assay [5] it was 9.99 µM (active); in assay [6] it was 5.15 µM (active); in assay [7], 14 µM (active); in assay [10], 10 µM (active); in assay [12], 9.8 µM (active). In addition, the AC50 was 12.6 µM (active) in assay [14] and 11.5 µM (active) in assay [17].

`CC(c1ccc(O)cc1)(c1ccc(O)cc1)c1ccc(O)cc1`: the compound was called inactive in [1], in assay [3], in assay [9], in assay [11] and in assay [16]. For the same compound, the AC50 in assay [4] is 6.69 µM (active); in assay [5], 31.1 µM (active); in assay [6], 18.9 µM (active); in [7], 28.5 µM (active); in assay [19], 17.7 µM (active); in [10], 28 µM (active). In addition, the AC50 in assay [12] is 39 µM (active); in assay [13], 31.9 µM (active); in assay [14], 20 µM (active); in assay [17] it was 30.8 µM (active).

On to `CCCCCCCCOC(=O)c1ccccc1C(=O)OCCCCCCCC`, for which the call in assay [1], in [2], in [3], in assay [4], in [5] and in assay [6] was inactive. Moreover, the outcome in [9], in [10], in assay [11], in assay [12], in assay [14] and in assay [16] was inactive. Also, the AC50 was 12.9 µM (active) in assay [7] and 3.7 µM (active) in assay [17].

Source of the values: PubChem BioAssay (EPA / NIEHS).
